Measured values as given in PubChem BioAssay (NCATS).
“And” between values parts separate entries of the source, which are not always exact repeats. Equal values may be shown once. Records with an inconclusive call do not appear. Values without a mark were called inactive. The source made the active and inactive calls. The call rests on the fitted dose curve; in most records, active means well fitted curve in the direction sought with a large enough effect; inconclusive means small, poorly fitted or top-dose-only effect, or another doubt; inactive means no such curve, though single readings can be large; an effect the other way counts as inactive or inconclusive.

Assay: qHTS of pediatric cancer cell lines to identify multiple opportunities for drug repurposing: Primary screen for Rh41 cells (AID 1347108); further: nearly all actives have a fitted effect of over 70% in size;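 on activity change, negative = cytotoxic: luminescence drop marks cytotoxic hits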
Conditions: Rh41 rhabdomyosarcoma viability, CellTiter-Glo luminescence, 48 h; series mostly up to 46 µM; activity change, negative = cytotoxic: at the top concentration
Outline: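 500-1,000 cells/well; 5 h pre-incubation 37 °C/5% CO2; compound pinned; 48 h; CellTiter-Glo, 15 min RT; luminescence. MIPE 11-pt from 0.78 nM, NPC 8-pt from 0.59 nM final. Bortezomib 2.3 µM final as positive control.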
Potency means the concentration at half of the fitted maximal effect.

SMILES	activity change, negative = cytotoxic [%]	Potency
CC1=C2[C@H]3OC(=O)[C@@H](C)[C@@H]3CC[C@@]2(C)C=CC1=O	-1.48	–
CC[n+]1c(-c2ccccc2)c2cc(N)ccc2c2ccc(N)cc21	–	3350 nM (active)
COc1ccc(C(=O)N2CCCC2=O)cc1	–	inactive
CCS(=O)(=O)C(C)(C)S(=O)(=O)CC	-6.08	–
CC(CC(C(N)=O)(c1ccccc1)c1ccccc1)N(C)C (stereo not drawn)	13.6	–
CCCCCCCCC(=O)NCc1ccc(O)c(OC)c1	-6.22	–
C=CCOC(Cn1ccnc1)c1ccc(Cl)cc1Cl (stereo not drawn)	2.04	–
c1ccc2nc(N3CCNCC3)ccc2c1	3.82	–
O=C(CBr)Nc1ccc(Cl)cc1C(=O)c1ccccc1F	22.9	–
Cc1ccc(N=CN(C)C=Nc2ccc(C)cc2C)c(C)c1	19.9	–
CCOP(=S)(OCC)O/N=C(\C#N)c1ccccc1	10.8	–
CCc1ccc(C2CCNCC2)cc1	10.9	–
COC(=O)C1=CCCN(C)C1	–	inactive
C[C@@H]1C[C@@H]([C@H](O)CC2CC(=O)NC(=O)C2)C(=O)[C@@H](C)C1	–	4690 nM (active)
ClC1=C(Cl)C2(Cl)C(CBr)CC1(Cl)C2(Cl)Cl (stereo not drawn)	13.5	–

Assay: qHTS of pediatric cancer cell lines to identify multiple opportunities for drug repurposing: Confirmatory screen for NB1643 cells (AID 1347109); further: nearly all actives have a fitted effect of over 45% in size;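 on activity change, negative = cytotoxic: plate controls were DMSO for no effect and bortezomib for full effect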
Conditions: NB1643 neuroblastoma cell viability; series mostly up to 45.9 µM; activity change, negative = cytotoxic: at the top concentration
Outline: (§1)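 Cells (500-1,000/well) in growth media were settled 5 h at 37 degrees C, then given compounds for 48 h. Viability was read as CellTiter-Glo luminescence. Primary runs used MIPE at 11 points (0.78 nM-46 µM) and NPC at 8 points (0.59 nM-46 µM); follow-ups used 11 points.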

SMILES	Potency	activity change, negative = cytotoxic [%]
CN(C)C(=S)SSC(=S)N(C)C	1310 nM (active)	–
CC1Sc2c(C(=O)O)c(=O)c3cc(F)c(N4CCNCC4)cc3n21 (stereo not drawn)	–	-9.18
Cc1ccc([N+](=O)[O-])[c]2c1[O][Hg]2	737 nM (active)	–
C[C@@H]1O[C@@H](O[C@@H]2C=C3CC[C@@H]4[C@H](CC[C@]5(C)[C@@H](c6ccc(=O)oc6)CC[C@]45O)[C@@]3(C)CC2)[C@H](O)[C@H](O)[C@H]1O	82.7 nM (active)	–
CCCCCCCCCCCC[N+](C)(C)CCOc1ccccc1	11700 nM (active)	–
CN1[C@@H]2CC[C@H]1CC(OC(=O)c1cc(Cl)cc(Cl)c1)C2 (stereo partly drawn)	–	-18.1
CC[n+]1c(-c2ccccc2)c2cc(N)ccc2c2ccc(N)cc21	11700 nM (active)	–
CCCCCCCCC(=O)NCc1ccc(O)c(OC)c1	–	-12.4
COc1ccc2c(C(=O)c3ccc(Cl)cc3)c(C)n(CC(=O)O)c2c1	–	-4.9
CCc1ccc(C2CCNCC2)cc1	–	-0.325
COC(=O)C1=CCCN(C)C1	–	7.46
ClC1=C(Cl)C2(Cl)C(CBr)CC1(Cl)C2(Cl)Cl (stereo not drawn)	–	7.11

Assay: qHTS of pediatric cancer cell lines to identify multiple opportunities for drug repurposing: Confirmatory screen for A673 cells (AID 1347110);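 further: cells exposed to compound for 48 h before the viability read; nearly all actives have a fitted effect of over 65% in size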;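 on activity change, negative = cytotoxicity: plate controls were DMSO neutral control for no effect and bortezomib positive control for full effect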
Conditions: A673 Ewing sarcoma cell viability; series mostly up to 45.9 µM; activity change, negative = cytotoxicity: at the top concentration
Outline: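 Concentration-response curves came straight from titrations: 11 points (0.78 nM to 46 µM) for MIPE and several concentrations (0.59 nM to 46 µM) for NPC in primary, 11 points in follow-up. Readout: ATP luminescence at 48 h.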

SMILES	Potency	activity change, negative = cytotoxicity [%]
CN(C)C(=S)SSC(=S)N(C)C	329 nM (active)	–
Cc1ccc([N+](=O)[O-])[c]2c1[O][Hg]2	737 nM (active)	–
C[C@@H]1O[C@@H](O[C@@H]2C=C3CC[C@@H]4[C@H](CC[C@]5(C)[C@@H](c6ccc(=O)oc6)CC[C@]45O)[C@@]3(C)CC2)[C@H](O)[C@H](O)[C@H]1O	58.5 nM (active)	–
CCCCCCCCCCCC[N+](C)(C)CCOc1ccccc1	8270 nM (active)	–
O=C(O)Cc1ccccc1	–	5.78
CN1[C@@H]2CC[C@H]1CC(OC(=O)c1cc(Cl)cc(Cl)c1)C2 (stereo partly drawn)	–	-15.1
CC[n+]1c(-c2ccccc2)c2cc(N)ccc2c2ccc(N)cc21	3290 nM (active)	–
COc1ccc(C(=O)N2CCCC2=O)cc1	–	8.09
CCCCCCCCC(=O)NCc1ccc(O)c(OC)c1	–	-21.2
COc1ccc2c(C(=O)c3ccc(Cl)cc3)c(C)n(CC(=O)O)c2c1	7370 nM (active)	–
CCc1ccc(C2CCNCC2)cc1	–	-1.64
COC(=O)C1=CCCN(C)C1	–	14.8
C[C@@H]1C[C@@H]([C@H](O)CC2CC(=O)NC(=O)C2)C(=O)[C@@H](C)C1	1650 nM (active)	–

Assay: qHTS of pediatric cancer cell lines to identify multiple opportunities for drug repurposing: Confirmatory screen for SK-N-MC cells (AID 1347111);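 further: cells exposed to compound for 48 h before the readout; nearly all actives have a fitted effect of over 70% in size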;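 on activity change, negative = cytotoxic: plate controls were DMSO for no effect and bortezomib for full effect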
Conditions: SK-N-MC cell viability; series mostly up to 45.9 µM; activity change, negative = cytotoxic: at the top concentration
Outline: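 Metabolically active cells were quantified by ATP-dependent luminescence (CellTiter-Glo, 15 min at room temperature) following 48 h treatment. Cells had been plated at 500-1,000 per well and settled for 5 h beforehand.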

SMILES	Potency	activity change, negative = cytotoxic [%]
CN(C)C(=S)SSC(=S)N(C)C	0.928 µM (active)	–
CC1Sc2c(C(=O)O)c(=O)c3cc(F)c(N4CCNCC4)cc3n21 (stereo not drawn)	14.7 µM (active)	–
Cc1ccc([N+](=O)[O-])[c]2c1[O][Hg]2	0.233 µM (active)	–
C[C@@H]1O[C@@H](O[C@@H]2C=C3CC[C@@H]4[C@H](CC[C@]5(C)[C@@H](c6ccc(=O)oc6)CC[C@]45O)[C@@]3(C)CC2)[C@H](O)[C@H](O)[C@H]1O	0.0293 µM (active)	–
CCCCCCCCCCCC[N+](C)(C)CCOc1ccccc1	7.37 µM (active)	–
CN1[C@@H]2CC[C@H]1CC(OC(=O)c1cc(Cl)cc(Cl)c1)C2 (stereo partly drawn)	–	-21.3
CC[n+]1c(-c2ccccc2)c2cc(N)ccc2c2ccc(N)cc21	2.08 µM (active)	–
COc1ccc2c(C(=O)c3ccc(Cl)cc3)c(C)n(CC(=O)O)c2c1	10.4 µM (active)	–
CCc1ccc(C2CCNCC2)cc1	–	4.35
COC(=O)C1=CCCN(C)C1	18.5 µM (active)	–
C[C@@H]1C[C@@H]([C@H](O)CC2CC(=O)NC(=O)C2)C(=O)[C@@H](C)C1	928 nM (active) and 1.31 µM (active)	–
ClC1=C(Cl)C2(Cl)C(CBr)CC1(Cl)C2(Cl)Cl (stereo not drawn)	10.4 µM (active)	–

Assay: qHTS of pediatric cancer cell lines to identify multiple opportunities for drug repurposing: Confirmatory screen for BT-12 cells (AID 1347112); further: nearly all actives have a fitted effect of over 55% in size; on activity change, negative = cytotoxic: on the % scale 0 is the no-effect control and ±100 the full control effect
Conditions: BT-12 rhabdoid tumor cells, viability; series mostly up to 45.9 µM; activity change, negative = cytotoxic: at the top concentration
Outline: as §1

SMILES	activity change, negative = cytotoxic [%]	Potency
CC1Sc2c(C(=O)O)c(=O)c3cc(F)c(N4CCNCC4)cc3n21 (stereo not drawn)	-0.275	–
Cc1ccc([N+](=O)[O-])[c]2c1[O][Hg]2	–	4140 nM (active)
C[C@@H]1O[C@@H](O[C@@H]2C=C3CC[C@@H]4[C@H](CC[C@]5(C)[C@@H](c6ccc(=O)oc6)CC[C@]45O)[C@@]3(C)CC2)[C@H](O)[C@H](O)[C@H]1O	–	41.4 nM (active)
CN1[C@@H]2CC[C@H]1CC(OC(=O)c1cc(Cl)cc(Cl)c1)C2 (stereo partly drawn)	-10.6	–
CC[n+]1c(-c2ccccc2)c2cc(N)ccc2c2ccc(N)cc21	–	1470 nM (active)
CCCCCCCCC(=O)NCc1ccc(O)c(OC)c1	-11.2	–
COc1ccc2c(C(=O)c3ccc(Cl)cc3)c(C)n(CC(=O)O)c2c1	6.07	–
CCc1ccc(C2CCNCC2)cc1	0.318	–
COC(=O)C1=CCCN(C)C1	-0.309	–
C[C@@H]1C[C@@H]([C@H](O)CC2CC(=O)NC(=O)C2)C(=O)[C@@H](C)C1	–	2930 nM (active)
ClC1=C(Cl)C2(Cl)C(CBr)CC1(Cl)C2(Cl)Cl (stereo not drawn)	-10.2	–
